Among the data in PubChem BioAssay (NCI) are growth values, retold here.

This is part of a sample that, as a whole, favours compounds with a hit. Of some 83,000 tested, about 20% had one in any assay.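 Plates (96-well) were seeded with cells, treated with compound at one concentration, and incubated for 48 hours before percent growth was determined.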 Values without a mark were called inactive. Calls of active or inactive are those of the source. How the source made its calls: active means growth percent below 10; inactive means the rest.

Holding throughout (experiment): NCI-60 one-dose screen, 48 h (100 = growth as untreated, 0 = no growth, -100 = all killed)
Common to all, as to details: 10 µM unless noted

The test system of assay [1] is SR leukemia.
The test system of assay [2] is RPMI-8226 leukemia.
Assay [3] relates to OVCAR-8 ovarian.
In assay [4] the test system is OVCAR-5 ovarian.
Assay [5] deals with OVCAR-4 ovarian.
Assay [6] relates to SK-OV-3 ovarian.
Assay [7] concerns IGROV1 ovarian.
Assay [8] concerns OVCAR-3 ovarian.
The test system of assay [9] is HS 578T breast.
The subject of assay [10] is NCI/ADR-RES ovarian.
Assay [11] relates to T-47D breast.
Assay [12] relates to BT-549 breast.
Assay [13] concerns MDA-MB-435 melanoma.
In assay [14] the test system is SW-620 colon.
For assay [15], the system named is MCF7 breast.
Assay [16] has as its system HCT-116 colon.
Assay [17] relates to HCC-2998 colon.
Assay [18] has as its system KM12 colon.

As to `CC(=O)/C(=C/c1ccc(-c2ccccc2)cc1)C(=O)c1ccccc1`, the growth is 5.97% (active) in [1]; 39.9% in [2]; 84.5% in [3]; 106% in assay [4]; 85.8% in [5]; 95.4% in assay [6]. Moreover, the growth in assay [7] was 91%; in assay [8] it was 89.4%; in assay [9], 102%; in assay [10], 93.1%; in assay [11] it was 48.6%; in assay [12] it was 89.5%. The growth in assay [13] was 80.9%; in assay [14], 85.5%; in [15], 39.6%; in assay [16] it was 57.6%; in assay [17] it was 98.9%; in assay [18] it was 80.5%.

`CCOC(=O)c1c(C)oc2ncnc(Nc3ccc(C(=O)NCCc4ccccc4)cc3)c12`: the growth in assay [1] was 89.2%; in [2], 84.6%; in assay [3] it was 76.7%; in assay [4], 110%; in assay [5] it was 45.5%; in assay [6], 85.6%. In addition, the growth is 102% in assay [7]; 97.3% in [8]; 51.2% in assay [9]; 76.9% in assay [10]; 65.1% in [11]; 67.3% in [12]. In addition, the growth in [13] was 87.5%; in [14], 105%; in assay [15] it was 78.6%; in assay [16], 64.8%; in [17], 91.5%; in [18] it was 89%.

For `CCCNC(=O)Oc1ccc(/C(=C(/CC)Cc2ccccc2)c2ccc(OCCN(CC)CC)cc2)cc1`, the growth in assay [1] was -28.6% (active); in [2] it was 41.6%; in assay [3], 80.3%; in assay [4], 95.5%; in assay [5] it was 85.8%; in assay [6] it was 88.4%. Besides, the growth is 85.9% in [7]; 79.5% in assay [8]; 59% in assay [9]; 75.3% in [10]; 34.1% in [11]; 97.4% in assay [12]. For the same molecule, the growth in assay [13] is 87.8%; in [14] it was 70.9%; in assay [15] it was 26.3%; in assay [16], 49.1%; in assay [17], 50%; in [18], 69.2%.

Turning to `COc1cccc2c1nc1cccc(OC)c1[n+]2[O-]`, the growth was -0.211% (active) in assay [1]; 51.1% in [2]; 41.7% in [3]; 23.3% in [4]; 69.7% in assay [5]; 29% in [6]. The growth was -73.4% (active) in assay [7]; 101% in [8]; 80% in [9]; 37.4% in [10]; 32% in assay [11]; 32.9% in assay [12]. For the same molecule, the growth was 98.4% in assay [13]; 50% in [14]; 32.8% in assay [15]; 39.3% in assay [16]; -47.5% (active) in assay [17]; 54.9% in [18].

`COc1cc(OC)cc(-c2ccc(-c3ccc(C(=N)N)cc3)s2)c1`: the growth in [1] is -4.93% (active); in assay [2] it was -58.2% (active); in assay [3], -27.8% (active); in assay [4], -82% (active); in assay [5], -67.5% (active); in [6], -81.9% (active). The growth in assay [7] is -71.1% (active); in assay [8], -86.2% (active); in [9], -51.8% (active); in assay [10], -51.4% (active); in assay [11], -53.6% (active); in assay [12] it was -72.4% (active). Moreover, the growth in assay [13] is -97.5% (active); in [14] it was -73.7% (active); in assay [15] it was -75.2% (active); in [16], -93.3% (active); in [17] it was -76.5% (active); in [18], -84.9% (active).

For `Cn1c2c(cc(S(=O)(=O)c3ccccc3)c1=O)CCc1c-2cnn1-c1ccc(Cl)cc1`, the growth was 52% in assay [1]; 49.3% in assay [2]; -48.4% (active) in assay [3]; 26.2% in [4]; -9.94% (active) in assay [5]; 1.98% (active) in assay [6]. Besides, the growth was 50.6% in assay [7]; 56.4% in assay [8]; -10.1% (active) in assay [9]; 39.3% in [10]; -24.2% (active) in assay [11]; -13.8% (active) in [12]. In addition, the growth in [13] is 16.2%; in assay [14], 56.7%; in assay [15], -27.7% (active); in [16], 53%; in assay [17], 74.3%; in assay [18] it was 92.2%.

For `O=C(CCCC(=O)Nc1ccc(Cn2nnc3cc(Cl)c(Cl)cc32)cc1)Nc1ccc(CN2N=NC3C=C(Cl)C(Cl)=CC32)cc1` (centres undefined), the growth in assay [1] is 79.2%; in assay [2], 64.4%; in assay [3], 76.3%; in assay [4], 95.8%; in assay [5], 65.6%; in assay [6], 86.3%. Also, the growth is 81.1% in [7]; 87.7% in [8]; 91.5% in assay [9]; 83.1% in assay [10]; 49% in [11]; 71.5% in [12]. Further, the growth was 87.8% in assay [13]; 85.8% in assay [14]; 66.6% in assay [15]; 75.1% in assay [16]; 90.2% in [17]; 79.9% in [18].

For the molecule `O=c1c(N=Nc2nccs2)c(-c2ccccc2)[nH]n1-c1nc(-c2ccccc2)cs1`, the growth in [1] is 33.4%; in assay [2] it was 16.1%; in assay [3], 28.1%; in assay [4], 98.9%; in assay [5], 39.5%; in assay [6] it was 23.5%. In addition, the growth is 44.2% in [7]; 31.6% in assay [8]; 38.4% in assay [9]; 10.1% in [10]; 43.7% in assay [11]; 19% in assay [12]. In addition, the growth in [13] was 26.7%; in [14], 40.2%; in assay [15], 59.1%; in assay [16] it was 26.9%; in assay [17], 42.2%; in assay [18], 28.5%.
